# According to PubChem BioAssay (NCATS):
# Records with an inconclusive call do not appear. Calls of active or inactive are those of the source. Calls come from the whole dose curve; as a rule, active = well fitted inhibition curve with a large enough effect; inconclusive = small, poorly fitted or top-dose-only effect, or effect the other way; inactive = flat fitted curve, though single readings scatter.
# Target: ATPase family AAA domain-containing protein 5 (Homo sapiens) (UniProt Q96QE3)
# Test: Validation screen for small molecules that inhibit ELG1-dependent DNA repair in human embryonic kidney (HEK293T) cells expressing luciferase-tagged ELG1 (AID 493107); note: nearly all actives have a fitted effect of over 70% in size;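 for activity change, negative = decrease: inhibitors lower the ELG1-luciferase luminescence signal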
# Details: HEK293T ELG1-luciferase level, luminescence, 5-fluorouridine co-treatment, 16 h; series mostly up to 46.1 µM; activity change, negative = decrease: at the top concentration
# Source text: NIH Molecular Libraries Probe Production Network [MLPCN]
# NIH Chemical Genomics Center [NCGC]
# Assay Provider: Kyungjae Myung, NHGRI, NIH
# Keywords: MLPCN, qHTS, NCGC, genotoxicity, cancer
# Cancer cells divide rapidly compared to normal cells in the body. During cell division, cancer cells need to duplicate their genome by DNA replication. The failure of genome duplication leads to cancer cells' death. Therefore, inhibitors of DNA replication could specifically kill cancer cells. Based on this concept, many chemotherapeutic agents were developed and have been used to treat cancer patients. However, there are a limited number of agents available in the clinical setting, and some of those that do exist have low efficacy and severe side effects. Therefore, if we can find the compounds that effectively block DNA replication either by directly damaging DNA or by inhibiting other cellular mechanisms, the options for cancer treatment will be broadened. With this in mind, we developed a quantitative high-throughput ELG1-luciferase reporter gene assay. Small molecules that specifically block ELG1 function in response to DNA damage can be identified by monitoring the suppression of luciferase activity. Since ELG1 defines a pathway for repairing DNA damage, agents blocking ELG1 function can be used to sensitize cancer cells to chemotherapeutic agents whose mechanism of action involves the induction of DNA damage.
# For genotoxicity screening, 2,000 cells in 4 uL/well were dispensed into white, solid-bottom 1536-well plates using a solenoid-based dispenser. Following transfer of 1 uL 5-Fluorouridine and 23 nL compound or DMSO vehicle by a pin tool, the plates were incubated 16 hr at 37 °C and 5% CO2. 5 ul ONE-Glo (Promega) was then added to each plate and following a 30 min incubation at room temperature, luciferase activity was quantified on a ViewLux CCD-based plate reader.
# % is set by controls: 0 for no effect and ±100 for the full control effect; potency is the fitted concentration of half-maximal effect.
# Sequence of ATPase family AAA domain-containing protein 5 (Homo sapiens) (Q96QE3 whole entry, looked up, the tested form may be a part): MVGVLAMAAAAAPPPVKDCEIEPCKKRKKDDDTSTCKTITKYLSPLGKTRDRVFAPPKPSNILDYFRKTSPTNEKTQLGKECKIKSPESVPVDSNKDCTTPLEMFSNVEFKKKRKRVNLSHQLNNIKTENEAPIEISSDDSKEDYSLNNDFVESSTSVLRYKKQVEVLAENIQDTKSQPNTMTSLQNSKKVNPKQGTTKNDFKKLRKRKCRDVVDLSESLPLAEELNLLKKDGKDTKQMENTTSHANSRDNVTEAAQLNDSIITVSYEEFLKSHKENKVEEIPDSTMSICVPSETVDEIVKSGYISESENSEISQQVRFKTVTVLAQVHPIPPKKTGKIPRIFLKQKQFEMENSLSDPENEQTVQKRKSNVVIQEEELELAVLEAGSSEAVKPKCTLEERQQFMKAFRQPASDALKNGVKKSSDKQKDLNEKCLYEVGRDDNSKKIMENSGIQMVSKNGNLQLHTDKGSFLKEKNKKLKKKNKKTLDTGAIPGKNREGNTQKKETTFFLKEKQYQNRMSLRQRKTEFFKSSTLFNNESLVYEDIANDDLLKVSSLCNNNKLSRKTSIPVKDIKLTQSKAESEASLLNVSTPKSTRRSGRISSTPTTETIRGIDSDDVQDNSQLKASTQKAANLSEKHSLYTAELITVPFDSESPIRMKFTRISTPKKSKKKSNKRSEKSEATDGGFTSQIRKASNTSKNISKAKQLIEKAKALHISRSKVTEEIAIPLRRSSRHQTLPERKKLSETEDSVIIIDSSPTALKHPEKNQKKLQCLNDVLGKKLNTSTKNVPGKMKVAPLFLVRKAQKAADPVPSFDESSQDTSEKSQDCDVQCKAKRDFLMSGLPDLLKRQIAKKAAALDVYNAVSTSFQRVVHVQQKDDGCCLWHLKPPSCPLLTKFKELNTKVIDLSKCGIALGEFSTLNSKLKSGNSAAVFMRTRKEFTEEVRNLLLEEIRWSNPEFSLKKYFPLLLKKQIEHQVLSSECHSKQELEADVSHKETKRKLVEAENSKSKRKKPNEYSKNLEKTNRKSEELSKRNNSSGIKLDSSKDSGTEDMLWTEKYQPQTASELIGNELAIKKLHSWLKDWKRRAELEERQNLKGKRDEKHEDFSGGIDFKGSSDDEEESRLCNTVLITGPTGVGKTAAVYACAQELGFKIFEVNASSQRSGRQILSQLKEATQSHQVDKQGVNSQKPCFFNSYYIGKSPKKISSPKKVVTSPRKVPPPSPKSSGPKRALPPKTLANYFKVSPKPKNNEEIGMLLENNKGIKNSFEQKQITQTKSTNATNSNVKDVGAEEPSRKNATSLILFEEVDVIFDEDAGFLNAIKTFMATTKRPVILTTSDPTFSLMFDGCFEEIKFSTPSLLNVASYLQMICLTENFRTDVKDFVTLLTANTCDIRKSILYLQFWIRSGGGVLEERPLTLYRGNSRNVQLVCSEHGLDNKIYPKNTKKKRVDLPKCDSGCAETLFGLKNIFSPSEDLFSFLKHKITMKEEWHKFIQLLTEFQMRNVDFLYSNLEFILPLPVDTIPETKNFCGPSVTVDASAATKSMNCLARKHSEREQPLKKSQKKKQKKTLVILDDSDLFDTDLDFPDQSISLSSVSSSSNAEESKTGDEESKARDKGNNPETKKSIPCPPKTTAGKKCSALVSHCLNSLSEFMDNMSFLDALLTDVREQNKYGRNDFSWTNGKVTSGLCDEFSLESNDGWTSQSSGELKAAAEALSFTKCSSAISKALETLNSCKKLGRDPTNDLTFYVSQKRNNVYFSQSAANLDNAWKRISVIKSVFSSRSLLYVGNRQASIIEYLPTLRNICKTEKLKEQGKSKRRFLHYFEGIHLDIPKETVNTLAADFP
Compound,"activity change, negative = decrease",Potency
CCCCCCCCCCCCCCSCC(=O)O,3.34% (inactive),–
O=C1Nc2ccc(I)cc2/C1=C/c1cc(Br)c(O)c(Br)c1,-3.34% (inactive),–
COc1ccccc1N1CCN(CCCNc2c(C)c(=O)n(C)c(=O)n2C)CC1,11.7% (inactive),–
N[C@H](C(=O)O)[C@H]1C[C@@H]1C(=O)O,17.3% (inactive),–
COc1ccc(CCN(C)CCc2ccc(OC)c(OC)c2)cc1OC,-1.57% (inactive),–
OC1(c2ccc(Cl)cc2)CCN(Cc2c[nH]c3ccccc23)CC1,-7.7% (inactive),–
COc1ccc(NC(=O)c2ccc(-c3ccc(-c4noc(C)n4)cc3C)cc2)cc1N1CCN(C)CC1,–,20.6 µM (active)
CC1C(=O)N(C)C(=O)c2nc[nH]c21 (stereo not given),-1.57% (inactive),–
CNCCNS(=O)(=O)c1cccc2cnccc12,–,9.2 µM (active)
CN1CCN(c2nc3cc(C(F)(F)F)ccc3n3cccc23)CC1,-14.5% (inactive),–
N#Cc1cc2nc(O)c(O)nc2cc1[N+](=O)[O-],10.1% (inactive),–
C=CCN1CCc2c(cc(O)c(O)c2Br)[C@@H](c2ccccc2)C1,-0.802% (inactive),–
COc1cc(/C=C(\C#N)C(=O)Nc2nnc(C(F)(F)F)s2)ccc1OCc1ccc(C(F)(F)F)cc1C(F)(F)F,17% (inactive),–
CCOC(=O)C12CC1/C(=N/O)c1ccccc1O2 (stereo not given),23.7% (inactive),–
CC(N)=NCCCC[C@@H](N)C(=O)O,-3.42% (inactive),–
O=C1NC(=O)c2cc(Nc3ccccc3)c(Nc3ccccc3)cc21,–,13 µM (active)
CC(C)NC[C@H](O)COc1cccc2ccccc12,11.8% (inactive),–
CNCCc1cnc(CCC(c2ccccc2)c2ccccc2)[nH]1,-17.3% (inactive),–
CCc1ccc2c(-c3cccc(Cl)c3)nc(=O)n(CC)c2n1,-26.9% (inactive),–
C=CC1(C)CC(=O)C2(O)C(C)(O1)C(OC(C)=O)C(O)C1C(C)(C)CCC(O)C12C (stereo not given),4.24% (inactive),–

Compound,"activity change, negative = decrease",Potency
O=c1[nH]ccc2c(O)cccc12,3.63% (inactive),–
COCc1nc2c([nH]1)c(=O)n(C)c(=O)n2CC(C)C,3.37% (inactive),–
CC(N)=O,11.7% (inactive),–
CC(C)(C)c1ccc(/C=C/C(=O)Nc2ccc3c(c2)OCCO3)cc1,–,18.3 µM (active)
CC(=O)NNC(=O)N1Cc2ccccc2Oc2ccc(Cl)cc21,-8.23% (inactive),–
Cc1ccccc1/C=C/C1=NCCN1,4.56% (inactive),–
CC(=O)O[C@H]1CC2(C)[C@@H](C[C@@H](O)[C@H]3[C@@]4(C)CC[C@@H](O)[C@@H](C)[C@@H]4CC[C@@]32C)C1=C(CCC=C(C)C)C(=O)O (stereo not given in full),2.59% (inactive),–
NC1(C(=O)O)CC1,22.2% (inactive),–
C=C1C[C@@]23CC[C@H]4[C@@](C)(CCC[C@@]4(C)C(=O)OC4OC(CO)C(O)C(O)C4O)[C@@H]2CC[C@]1(OC1OC(CO)C(O)C(O)C1OC1OC(CO)C(O)C(O)C1O)C3 (stereo not given in full),28.9% (inactive),–
NOCC(=O)O,-8.39% (inactive),–
c1ccc(C2CN3CCSC3=N2)cc1 (stereo not given),5.34% (inactive),–
C=C1C[C@@]23CC[C@H]4[C@@](C)(CCC[C@@]4(C)C(=O)O)[C@@H]2CC[C@]1(O)C3,-2.96% (inactive),–
N[C@@H](CCC(=O)N[C@H](CSN=O)C(=O)NCC(=O)O)C(=O)O,-2.92% (inactive),–
O=[N+]([O-])c1cccc2c(Br)[nH]nc12,13% (inactive),–
NC[C@@H]1O[C@H](c2ccccc2)Cc2c1ccc(O)c2O,15.2% (inactive),–
C=CC[C@H](N)C(=O)O,25.1% (inactive),–
CCCCCCCCCCC/C=C\C(C)(C)/C=C\CCCC(=O)O,22.9% (inactive),–
N#CC(C#N)=C(N)/C(C#N)=C/c1ccc(O)cc1,-9.07% (inactive),–
NCC(O)(CS(=O)(=O)O)c1ccc(Cl)cc1 (stereo not given),10.8% (inactive),–
CC(N)(Cc1ccc(O)cc1)C(=O)O (stereo not given),6.31% (inactive),–
